# Records with an inconclusive call do not appear. Where a call stands in place of a potency, no number is given. Values without a mark were called inactive. Active and inactive are the calls of the source. The call rests on the fitted dose curve; in most records, active means well fitted curve in the direction sought with a large enough effect; inconclusive means small, poorly fitted or top-dose-only effect, or another doubt; inactive means no such curve, though single readings can be large; an effect the other way counts as inactive or inconclusive.
# Key:
# [1] = target: Aldehyde dehydrogenase, mitochondrial (Homo sapiens) (UniProt P05091); test: qHTS for Inhibitors of the Aldehyde Dehydrogenase Family (ALDH2) Primary screen (AID 2061308); further: nearly all actives have a fitted effect of over 55% in size
# [2] = target: Retinaldehyde dehydrogenase 3 (Homo sapiens) (UniProt P47895); test: qHTS for Inhibitors of the Aldehyde Dehydrogenase Family (ALDH1A3) Primary screen (AID 2061315)
# [3] = target: Aldehyde dehydrogenase 1A1 (Homo sapiens) (UniProt P00352); test: qHTS for Inhibitors of the Aldehyde Dehydrogenase Family (ALDH1A1) Confirmatory screens (AID 2061316); further: nearly all actives have a fitted effect of over 65% in size
# [4] = BET inhibitor-based combinations targeting novel dependencies in MECOM-rearranged (r) AML: SET-2 cell line (AID 2202231); conditions: SET-2 AML cells viability, CellTiter-Glo luminescence, 48 h; viability: stronger effect = lower value, series mostly up to about 46 µM; further: nearly all actives have a fitted effect of over 35% in size
# Outline: (§1)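 A 48 hr incubation preceded viability reading by CellTiter-Glo, with 15 min room-temperature development. Dose series had 11 points; normalization used DMSO and empty wells; AUC was computed and mean-centered per line as Z-AUC.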
# [5] = BET inhibitor-based combinations targeting novel dependencies in MECOM-rearranged (r) AML: OCI-AML3 cell line (AID 2202232); conditions: Potency: OCI-AML3 viability; further: nearly all actives have a fitted effect of over 35% in size; further: potency means the concentration at half of the fitted maximal effect
# Outline: as §1
# [6] = BET inhibitor-based combinations targeting novel dependencies in MECOM-rearranged (r) AML: HNT-34 cell line (AID 2202234); further: nearly all actives have a fitted effect of over 35% in size; further: potency means the concentration at half of the fitted maximal effect
# Outline: (§2)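 Each compound is tested in an 11-point concentration series against 500 seeded cells/well for 48 hr. The luminescent viability signal is normalized to DMSO and blank wells, then reduced to AUC and a cell-line-centred Z-AUC.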
# [7] = BET inhibitor-based combinations targeting novel dependencies in MECOM-rearranged (r) AML: UCSD-AML1 cell line (AID 2202235); further: nearly all actives have a fitted effect of over 40% in size; further: potency means the concentration at half of the fitted maximal effect
# Outline: as §2
# [8] = BET inhibitor-based combinations targeting novel dependencies in MECOM-rearranged (r) AML: AML-191 cell line (AID 2202236; further: nearly all actives have a fitted effect of over 35% in size; further: potency means the concentration at half of the fitted maximal effect)
# Outline: as §1
# [9] = BET inhibitor-based combinations targeting novel dependencies in MECOM-rearranged (r) AML: AML-194 cell line (AID 2202237; further: nearly all actives have a fitted effect of over 40% in size)
# Outline: as §1
# [10] = BET inhibitor-based combinations targeting novel dependencies in MECOM-rearranged (r) AML: MV-4-11 cell line (AID 2202233); further: nearly all actives have a fitted effect of over 45% in size; further: potency means the concentration at half of the fitted maximal effect
# Outline: as §2
Structure (SMILES),Potency [1],Potency [2],Potency [3],viability [4] [%],Potency [5],Potency [6],Potency [7],Potency [8],Potency [9],Potency [10]
CC(=O)c1c(O)cc(O[C@@H]2O[C@H](CO)[C@@H](O)[C@H](O)[C@H]2O)cc1O,inactive,inactive,inactive,–,–,–,–,–,–,–
Cc1c(F)cc(C(=O)NC2CC2)cc1-c1c(F)cn2c(C(C)(C)C)nnc2c1F,inactive,inactive,–,104,inactive,inactive,inactive,inactive,inactive,–
OCc1ccccc1O[C@@H]1O[C@H](CO)[C@@H](O)[C@H](O)[C@H]1O,inactive,inactive,–,115,inactive,inactive,inactive,inactive,inactive,inactive
CCS(=O)(=O)c1cccc(-c2cc(C(=O)NC3CCN(C)CC3)c(C)c3[nH]c4ncc(C)cc4c23)c1,inactive,inactive,–,–,1480 nM (active),235 nM (active),934 nM (active),3720 nM (active),–,93.4 nM (active)
COc1ncc(-c2ccc3c(Nc4cc(Oc5cc(F)cc(F)c5)cc(C(=O)O)c4)c(S(=O)(=O)NC4CC4)cnc3c2)c(OC)n1,inactive,inactive,–,110,inactive,inactive,inactive,inactive,–,–
N#CC1(c2cccc(C(=O)Nc3cc(Oc4ccc5nc(NC(=O)C6CC6)sc5n4)ccc3F)c2Cl)CC1,inactive,inactive,–,82.7,–,–,inactive,–,inactive,–
CCc1cc2c(cc1N1CCC(N3CCOCC3)CC1)C(C)(C)c1[nH]c3cc(C#N)ccc3c1C2=O,inactive,inactive,–,88.5,–,–,inactive,–,–,–
Cc1c(CN2CCN(C(=O)C(C)O)CC2)sc2c(N3CCOCC3)nc(-c3cnc(N)nc3)nc12 (stereo not given),inactive,inactive,–,–,–,–,–,–,–,–

# — PubChem BioAssay (NCATS)
